# HSF1 inhib: HSF1 inhibition. NIH3T3-HGL HSE-luciferase, MG132-induced, luminescence 8 h; stronger effect = lower value. activity change, negative = inhibition, % at 7.5 µM (by protocol). actives 0.77% (n = 300,000);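 active = more than half of replicate wells show activity change below -50%, luminescence cut by over half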;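 also: luciferase reports HSF-1 transcriptional activity via heat shock element; 0% = median of DMSO wells and -100% = zero luminescence signal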
# HSF-1 act: increases HSF-1 driven luciferase reporter signal. activation, % at 9 µM. NIH3T3-HGL HSF-1 luciferase reporter, MG132, 8 h; 100% = twice DMSO control signal. actives 1.7% (n = 300,000). AID 504408;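 active = mean replicate activation of at least 50% with a set share of replicates each reaching 50%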;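 also: 0% = median of the neutral control wells and 100% = twice that signal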
# dFosB activator: enhances mouse delta FosB homodimer DNA binding; P13346; purified delta FosB, TAMRA-CDK5 oligo fluorescence polarization; percent of positive-control signal above neutral wells; activation, % at 25 µM; actives 0.99% (n = 340,000); AID 493131;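 active = mean activation above about 17%, with every replicate also reaching it, limit read from the data, passing the limit was not always enough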
# Target sequence (P13346 whole entry, looked up): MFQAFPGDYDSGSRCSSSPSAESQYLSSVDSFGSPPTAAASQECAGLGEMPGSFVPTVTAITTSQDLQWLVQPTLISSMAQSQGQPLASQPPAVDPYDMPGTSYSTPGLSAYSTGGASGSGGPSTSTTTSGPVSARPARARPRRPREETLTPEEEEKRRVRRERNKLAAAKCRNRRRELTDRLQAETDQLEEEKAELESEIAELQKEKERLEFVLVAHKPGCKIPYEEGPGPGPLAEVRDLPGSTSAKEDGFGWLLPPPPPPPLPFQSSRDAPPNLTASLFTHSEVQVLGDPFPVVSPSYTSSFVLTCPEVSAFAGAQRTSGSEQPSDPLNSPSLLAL
# HSP90 refold inh: HSP90 refolding inhibition in rabbit reticulocyte lysate | AID 1789 | actives 0.91% (n = 290,000) | inhibition, % at 5.6 µM | luciferase refolding luminescence, 3 h;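 active = inhibition above the screen-wide mean plus 3 SD, computed separately per campaign, cut at about 16% in these data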;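 also: 0% = DMSO wells and 100% = 60 µM geldanamycin wells; inhibitors lower the luminescence because luciferase stays unfolded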
# MPTP inh: blocks calcium-induced mitochondrial swelling; inhibition, % at 10 µM; AID 602449; actives 1.4% (n = 360,000); isolated mouse mitochondria, Ca2+ swelling absorbance, 30 min;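 active = inhibition of 50% or more, scaled per plate between neutral and stimulator controls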;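 also: 0% = DMSO wells given calcium and 100% = 1 mM EGTA wells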
# Platelet DG rel: modulates dense granule release in human platelets; human platelet-rich plasma, SFLLRN dense granule ATP release, luminescence; inhibition, %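 (compounds screened at 7.5 µM in platelet-rich plasma)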; actives 0.22% (n = 300,000); AID 1663;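 active = mean replicate score, as percent of positive control, at or above 50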
# * marks the source's active call; other numbers are inactive results; ? = inconclusive; nt = not tested or not shown; ! = repeats disagree. Shown are actives, neighbours in structure and some others; about 4.9% of the full set was active somewhere.
SMILES,HSF1 inhib,HSF-1 act,dFosB activator,HSP90 refold inh,MPTP inh,Platelet DG rel
Cc1nn(CC(=O)Nc2cccnc2)c(C)c1[N+](=O)[O-],-5,-2,1,5,-1,61*
Cc1cc(NC(=O)C2C3C(=O)N(Cc4ccc(Cl)cc4)C(C(=O)NC(C)(C)C)C34C=CC2(C)O4)no1 (stereo not drawn),-55*,-64,-6,-2,-1,-128
CN1CCN(CC(=O)N2N=C(c3cccs3)CC2c2ccco2)CC1 (stereo not drawn),-58*,-65,5,1,0,-2
CC(=O)Nc1sc2c(c1-c1nc3ccccc3s1)CCN(C(C)C)C2,nt,nt,35*,3,22,nt
COc1ccccc1N(CC(O)CN1CCC(C)CC1)S(=O)(=O)c1ccccc1 (stereo not drawn),11,57*,1,3,0,-8
Nc1cc2c(cc1N)-c1ccccc1C2,nt,nt,6,nt,2,nt
O=C(c1cccc([N+](=O)[O-])c1)N1CCc2ccccc21,-68*,-73,1,-3,0,-6
CCOc1ccc(Nc2cc3n(c(=O)n2)CCc2cc(OC)c(OC)cc2-3)cc1,-19,-10,-38,-2,2,9
Cc1cc(Nc2ccc(C(=O)O)cc2)nc(N)n1,5,16,13,11,0,4
Cc1cc(C)cc(OC(=O)CS(=O)c2ccc(C(F)(F)F)cc2[N+](=O)[O-])c1 (stereo not drawn),125,171*,-17,-2,1,-8
C=CCn1c(O)c(N=NC(=O)OC(C)(C)C)c2ccccc21,5,-11,0,-2,0,-18
Cc1cccc(NC(=O)Cn2c(O)c(N=NC(N)=S)c3ccccc32)c1,-3,-6,40*,-2,2,-1
Cc1c(Cl)c([N+](=O)[O-])nn1CCCC(=O)NC1CCCCC1,1,-1,7,-5,0,4
CCc1nn(CC(=O)N2CCC(C(N)=O)CC2)c(=O)c2cc3occc3n12,-67*,-75,-3,-1,0,3
COc1ccc(CN2C(=O)C(CC(=O)NC3CCCC3)CC(C(=O)N3CCOCC3)=C2C)cc1 (stereo not drawn),nt,nt,nt,nt,0,nt
O=C(Nc1cccc(S(=O)(=O)N2CCOCC2)c1)c1ccccn1,-70*,-77,-5,3,1,13
Cc1ccc2c(c1)CCCN2S(=O)(=O)c1cccc(C(=O)Nc2ccccc2C(=O)O)c1,-9,-18,-18,-4,15,-16
Cc1oc(-c2cccc(Cl)c2)nc1CS(=O)(=O)CC(=O)NC1CC1,25,57*,-9,-1,-1,-13
Cc1ccc(OCc2nnc(SCC(=O)O)n2-c2ccccc2)cc1,-4,3,-5,nt,1,-4
Cc1ccc(OCCCCN2CCCCC2)c(C)c1,5,3,3,5,-1,-2
COc1ccc(CC(=O)Nc2ccc(-c3cn4ccccc4n3)cc2)cc1,126,184*,0,1,-1,?
CC1(C(=O)Nc2cccc3cccnc23)CCN1Cc1ccccc1OC(F)F (stereo not drawn),nt,nt,nt,nt,-1,nt
Cc1cc(OCC(=O)C(C)(C)C)c2c(-c3ccccc3)cc(=O)oc2c1,9,38,-4,4,0,-2
Cc1ccc(NC(=O)CSc2n[nH]c(-c3cccnc3)n2)c(Br)c1,3,5,-4,-2,-1,3
Cn1cc([N+](=O)[O-])c(C(=O)Nc2nc(-c3ccc(Cl)cc3)cs2)n1,102,140*,6,8,0,-3
O=C(CC(c1ccccc1)c1ccccc1O)NCc1ccccc1Cl (stereo not drawn),3,37,-7,4,4,5
O=C(CSc1n[nH]c(-c2ccccc2)n1)Nc1ccccc1O,37,65*,2,-6,1,4
CCCOC(=O)c1ccc(Oc2cn[nH]c2-c2ccc(O)cc2O)cc1,13,52*,-1,-2,44,-2
C=C(CCC(=O)c1ccccc1)C(=O)c1ccccc1,70,103*,-7,4,0,-7
